The list is not random: actives were taken first. Their share in the collection is about 1.5%.
TrxR1 substrate: qHTS Assay for Substrates of Mammalian Selenoprotein Thioredoxin Reductase 1 (TrxR1): qHTS; Thioredoxin reductase 1, cytoplasmic (Rattus norvegicus), O89049; purified TrxR1 substrate turnover, NADPH consumption readout; Potency, µM (titrated, usually from 114 µM); hit rate 0.01% among 390,000; AID 588456, 2011; also: nearly all actives have a fitted effect of over 50% in size
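Rat TrxR1, dispensed at 90 nM, was prereduced with 400 uM NADPH (final) for 5 min at ~22 deg C, then incubated with compound 15 min before 400 uM selenite. A first-read NADPH fluorescence drop versus no-compound background flagged substrates.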
TrxR1 inh: qHTS Assay for Inhibitors of Mammalian Selenoprotein Thioredoxin Reductase 1 (TrxR1): qHTS | AID 588453, 2011 | recombinant rTrxR1, NADPH fluorescence consumption, selenite substrate | Thioredoxin reductase 1, cytoplasmic (Rattus norvegicus), O89049 | Potency, µM (series often up to 114 µM), usual class: inhibitors | hit rate 1% among 390,000; also: nearly all actives have a fitted effect of over 65% in size
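Rat TrxR1 (90 nM in the dispensed reagent) was pre-reduced with 400 uM NADPH for 5 min at room temperature, then incubated with compound for 15 min. After 400 uM selenite was added, NADPH fluorescence (Ex 340/Em 450 nm) was followed for 8 min.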
PI4K2A inh: qHTS for small molecular inhibitors of PI4K2A. Phosphatidylinositol 4-kinase type 2-alpha (Homo sapiens), Q9BTU6. purified PI4K2A, ADP-Glo luminescence, 1 h; hits give low values. activity change, negative = inhibition, % at 76.9 µM. hit rate 0.13% among 420,000. AID 1346378, 2018; in the data active = activity change below about -50%; inconclusive = mostly about -30% to -49%
Target sequence (Q9BTU6 whole entry, looked up): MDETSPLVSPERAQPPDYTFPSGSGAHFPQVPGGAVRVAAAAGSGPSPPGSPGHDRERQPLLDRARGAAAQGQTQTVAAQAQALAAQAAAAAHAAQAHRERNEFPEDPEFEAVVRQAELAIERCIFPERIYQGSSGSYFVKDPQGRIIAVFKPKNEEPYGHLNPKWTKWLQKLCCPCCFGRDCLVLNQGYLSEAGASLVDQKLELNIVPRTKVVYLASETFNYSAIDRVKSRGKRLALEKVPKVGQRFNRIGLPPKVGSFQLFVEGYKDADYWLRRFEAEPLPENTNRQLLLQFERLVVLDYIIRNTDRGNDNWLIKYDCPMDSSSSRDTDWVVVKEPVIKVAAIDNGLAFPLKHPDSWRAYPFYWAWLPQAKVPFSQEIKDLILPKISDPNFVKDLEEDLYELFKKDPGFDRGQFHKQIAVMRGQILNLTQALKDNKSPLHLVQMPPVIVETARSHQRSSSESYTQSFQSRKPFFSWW
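PI4K2A activity was measured by ADP-Glo luminescence: enzyme (4 ug/mL stock) and phosphatidylinositol (1.2 mM stock) in Tris pH 7.5/MgCl2/EGTA/Triton X-100 buffer were reacted with ATP (300 microM stock) for one hour at ambient temperature.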
GALK inh: qHTS Assay for Inhibitors of Human Galactokinase (GALK); Potency, µM (series often up to 57.5 µM), actives largely listed as inhibitors; AID 1868, 2009; Purified GALK, Kinase-Glo residual ATP luminescence; hit rate 0.007% among 270,000
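Quantitative HTS: GALK 5 nM, ATP 35 uM, galactose 100 uM, 1 h room temperature, then luciferase-based ATP detection.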
Coupling enz: qHTS Assay for Inhibitors of Fructose-1,6-bisphosphate Aldolase from Giardia Lamblia: Coupling assay counterscreen. coupling enzyme system counterscreen, AmpLite Red fluorescence. activity change, negative = inhibition, % at 58.2 µM, hits read low. hit rate 0.67% among 290,000. AID 2472, 2010; in the data active = activity change below about -30%
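Coupling enzymes only (glyceraldehyde-3-phosphate) + compound, at 57.5 uM final, 10 min RT; add substrate/coupling/AmpLite Red mix, 20 min RT; fluorescence ex 525/em 598 nm. Actives flag coupling-system interference.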
Giardia killer: Small Molecules that selectively kill Giardia lamblia: qHTS; Giardia lamblia trophozoite viability; activity change, % at 7.66 µM, hits read low; hit rate 0.15% among 340,000; AID 540267, 2011; in the data active = activity change below about -80%; inconclusive = between about -30% and that limit;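 also: parasites exposed to compound for two days anaerobically before the ATP read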
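Media and compound were dispensed first, then trophozoites at 100 cells/well; plates sat 48 hrs at 37 deg C without oxygen before ATP luminescence reagent was added and read after 15-30 min at room temperature.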
Large screens that a line does not name were inactive. Unless noted, calls follow the shape of the dose curve; as a rule, active = well fitted curve in the direction sought with a large enough effect; inconclusive = small, poorly fitted or top-dose-only effect, or another doubt; inactive = no such curve, though single readings can be large; an effect the other way counts as inactive or inconclusive.

COc1cc(S(=O)(=O)NCCc2c(C)[nH]c3ccccc23)c(C)cc1C	none (no result: GALK inh, Coupling enz, Giardia killer)
Cc1ccc(CS(=O)(=O)c2ncc(Cl)c(C(=O)Nc3nc4ccc(C)cc4s3)n2)cc1	TrxR1 inh inconclusive (no result: GALK inh, Coupling enz, Giardia killer)
O=C(O)c1ccccc1C(=O)Nc1nccs1	TrxR1 inh inconclusive
CC1CCC(O)C/C1=C\C=C1/CCCC2(C)C1CCC2C(C)/C=C/C(C)C(C)C (centres undefined)	none (no result: TrxR1 substrate, TrxR1 inh, PI4K2A inh, GALK inh, Giardia killer)
CC(/C=C/c1ccco1)=N/NC(=O)c1ccccc1Cl	TrxR1 inh 16µM
COc1ccc(Nc2ccc3c(c2)=NC2(CCCCC2)[N+]=3[O-])cc1	Coupling enz -47.6
O=C(O)c1cc(Br)ccn1	none
CC(=O)c1ccc(NC(=O)c2c3c(nc4ccccc24)C(=O)N(C2CCCCC2)C3)cc1	none (no result: GALK inh, Coupling enz, Giardia killer)
Cc1ccsc1/C=N/NC(=O)CSCc1ccc(Cl)cc1	Coupling enz -34
CCOC(=O)CNC(=O)CN1CCCN(S(=O)(=O)c2ccc(Br)s2)CC1	TrxR1 inh 16µM
O=C(Nc1ncc([N+](=O)[O-])s1)c1cccs1	Giardia killer -87.0
O=C(N/N=C/C=C/c1ccco1)c1ccccc1Cl	TrxR1 inh 56µM
CCC(=O)CC	none (no result: TrxR1 substrate, TrxR1 inh, PI4K2A inh, GALK inh, Giardia killer)
COCCn1c(=NC(=O)CCS(=O)(=O)c2ccccc2)sc2cc(F)ccc21	TrxR1 inh inconclusive (no result: Coupling enz)
CC(=O)C1=C(C)OC2(O)c3ccccc3C(=O)C12O (centres undefined)	PI4K2A inh -53.8
COc1cc(NC(=O)c2cc3cc4ccc(C)cc4nc3o2)cc(OC)c1OC	none (no result: GALK inh, Coupling enz, Giardia killer)
CC(=O)CC/C=C(\C)CC/C=C(\C)CC/C=C(\C)CCC=C(C)C	none (no result: TrxR1 substrate, TrxR1 inh, GALK inh, Coupling enz, Giardia killer)
O=C1C(NS(=O)(=O)c2cccs2)=C(N2CCN(c3ccccc3)CC2)C(=O)c2ccccc21	TrxR1 inh inconclusive, Coupling enz -33
O=C(CNC(=O)OCc1ccccc1)Oc1ccc2ccc(=O)oc2c1	TrxR1 inh 25.1µM (no result: GALK inh)
CCCCc1cc(=O)oc2cc(C)c(CN3CCCC3)c(O)c12	TrxR1 inh inconclusive
Cc1ccccc1CS(=O)(=O)c1ncc(Cl)c(C(=O)Nc2nnc(C(C)C)s2)n1	TrxR1 inh 7.1µM (no result: GALK inh, Coupling enz, Giardia killer)
CN1C(=O)C(O)(CC(=O)/C=C/c2ccco2)c2ccccc21 (centres undefined)	none
CC(C)Sc1ncc(Cl)c(C(=O)Nc2nnc(C(C)C)s2)n1	none (no result: GALK inh, Coupling enz, Giardia killer)
CN1C(=O)C(O)(CC(=O)/C=C/c2ccco2)c2cc(Br)ccc21 (centres undefined)	TrxR1 inh 15.8µM
C=CCN=c1scc(-c2ccco2)n1/N=C/c1ccc(O)c(O)c1O	TrxR1 inh inconclusive, Coupling enz -34.7
COc1ccc(C(=O)C2C(=O)C(=O)N(Cc3ccco3)C2c2cccs2)cc1 (centres undefined)	TrxR1 inh 44.7µM (no result: PI4K2A inh, GALK inh, Coupling enz)
O=C(NCc1cccc(Cl)c1)C1CCCN(c2ncnc3onc(-c4ccc(F)cc4)c23)C1 (centres undefined)	none (no result: GALK inh, Coupling enz, Giardia killer)
Cc1cc(C(=O)NNC(=O)/C=C/c2ccco2)c(C)o1	TrxR1 inh 2.8µM (no result: GALK inh, Coupling enz)
CC(C)Oc1ccc(Oc2ccc(C#C[C@H](C)N3C(=O)c4ccccc4C3=O)cc2)cn1	none (no result: TrxR1 substrate, TrxR1 inh, GALK inh, Coupling enz, Giardia killer)
Cc1ccc(OCCNC(=O)/C=C/c2ccco2)cc1C	TrxR1 inh 11µM, Giardia killer inconclusive
O=C(Nc1ccccc1N1CCN(C(=O)c2ccc(Cl)cc2)CC1)c1ccc([N+](=O)[O-])o1	Giardia killer -89.3 (no result: Coupling enz)
CC(=O)Nc1ccc(N2CCCC2)cc1	Coupling enz -32
NS(=O)(=O)c1ccc(N=C2C(=O)Nc3ccccc32)cc1	none (no result: GALK inh)
COc1ccc(-c2nc(CS(=O)CC(=O)NCCC3=CCCCC3)c(C)o2)cc1 (centres undefined)	TrxR1 inh 15.8µM, Giardia killer inconclusive
CCc1ccc(NC(=O)CC2C(=O)N(c3ccc(Cl)cc3)C(=O)N2Cc2cccs2)cc1 (centres undefined)	none (no result: GALK inh, Coupling enz, Giardia killer)
CC1=C(C(=O)OC(C)C)C2(O)C(=O)c3ccccc3C2(O)N1 (centres undefined)	none
CCOc1cccc(C(=O)NC(=S)Nc2cccc(NC(=O)c3ccccc3Cl)c2)c1	none
Cc1ccc2c(Br)cc(Br)c(O)c2n1	none (no result: TrxR1 substrate, TrxR1 inh, GALK inh, Coupling enz, Giardia killer)
O=C(O)c1ccccc1C(=O)Nc1n[nH]c(=S)s1	Coupling enz -70.4
COc1ccc2cc1Oc1cc3c(cc1OC)CC[N+](C)(C)[C@H]3Cc1ccc(cc1)Oc1c(OC)c(OC)cc3c1[C@@H](C2)[N+](C)(C)CC3	none (no result: TrxR1 substrate, TrxR1 inh, GALK inh, Coupling enz, Giardia killer)
Cc1ncoc1C(=O)Nc1ncc([N+](=O)[O-])s1	Giardia killer -86.9
O=C1C(Cl)=C(Nc2ccc(O)cc2)C(=O)c2ccccc21	TrxR1 inh inconclusive
O=C(/C=C/c1ccc([N+](=O)[O-])cc1)Nc1ncc([N+](=O)[O-])s1	Giardia killer -82.4
CN(C)CCCN(C(=O)c1ccc([N+](=O)[O-])o1)c1nc2cc3c(cc2s1)OCO3	TrxR1 inh 50µM, Giardia killer inconclusive
O=[N+]([O-])c1cccc2[nH]cnc12	none (no result: PI4K2A inh, GALK inh, Coupling enz, Giardia killer)
CCc1ccccc1N1CC23C=CC(O2)C(C(=O)OCC(C)C)C3C1=O (centres undefined)	none

Source: PubChem
